# Source: PubChem BioAssay (EPA / NIEHS)
# The source made the active and inactive calls. Rule for the calls: active = hit-call score of the fitted dose curve at least 0.9, where 1 is the maximum; inactive = score below 0.9.
# Tests used:
# [1] = ATG_CRE_CIS: Attagene CIS-FACTORIAL HepG2 Assay for human cAMP Responsive Element (CRE) binding protein 3 (AID 2282926); settings: HepG2 CRE cis-reporter, Attagene multiplexed mRNA; actives raise or lower the signal
# How it was run: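 Human liver HepG2, transient MRTU transfection, 24 h compound exposure. Total RNA → oligo(dT) RT → PCR → 6-FAM primer extension → HpaI cut → CE. Activity called both directions vs DMSO.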
# [2] = target: CCAAT/enhancer-binding protein beta (Homo sapiens) (UniProt P17676); test: ATG_C_EBP_CIS: Attagene CIS-FACTORIAL HepG2 Assay for human CCAAT/Enhancer Binding Protein (C/EBP) beta (AID 2282927); settings: HepG2 Attagene cis-factorial transcription factor reporter; actives raise or lower the signal
# How it was run: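 Chemical-treated HepG2 cells (24 h) bearing cis-regulated reporter constructs were processed for total RNA, then reverse transcription, PCR amplification, fluorescent primer extension and fragment analysis; gain- and loss-of-signal were fitted against DMSO.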
# [3] = ATG_CMV_CIS: Attagene CIS-FACTORIAL HepG2 Assay for human CMV (Internal Marker) (AID 2282928); settings: HepG2 CMV promoter reporter, transcription factor profiling; actives raise or lower the signal;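 note: endpoint acts as a background internal control marker rather than a target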
# How it was run: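 HepG2 cells transiently transfected with multiple cis-regulated reporter units; 24 h compound exposure. Reporter mRNA quantified by RT-PCR, 6-FAM primer-extension labeling, HpaI digestion and capillary electrophoresis; bidirectional fitting against DMSO baseline.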
# [4] = ATG_DR4_LXR_CIS: Attagene CIS-FACTORIAL HepG2 Assay for human Liver X Receptor (LXR), DR4 submotif (AID 2282929); settings: HepG2 Attagene DR4 cis-reporter, mRNA transcription; actives raise or lower the signal
# How it was run: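 Measures endogenous transcription factor activity via a DR4-driven reporter transcript in human HepG2 cells. Compounds incubated 24 h; mRNA quantified by RT-PCR and capillary electrophoresis, analysed as gain or loss of signal versus DMSO.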
# [5] = target: Aryl hydrocarbon receptor (Homo sapiens) (UniProt P35869); test: ATG_Ahr_CIS: Attagene CIS-FACTORIAL HepG2 Assay for human Aryl Hydrocarbon Receptor (Ahr) (AID 2282930); settings: HepG2 AhR cis-factorial reporter transcription; actives raise or lower the signal
# How it was run: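 Following 24 h of chemical dosing, transfected HepG2 liver cells with cis-driven reporter units were lysed for RNA; reporter mRNA was quantified via RT-PCR and capillary electrophoresis, and responses fitted bidirectionally from DMSO.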
# [6] = ATG_AP_1_CIS: Attagene CIS-FACTORIAL HepG2 Assay for human Activator Protein 1 (AP-1) (AID 2282931); settings: HepG2 Attagene cis-factorial AP-1 reporter mRNA; actives raise or lower the signal
# How it was run: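 Bidirectional concentration-response fitting against DMSO controls. Underlying signal: reporter mRNA from cis-promoter constructs in transiently transfected HepG2, measured after 24 h by RT-PCR and capillary electrophoresis.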
# [7] = ATG_AP_2_CIS: Attagene CIS-FACTORIAL HepG2 Assay for human Activator Protein 2 (AP-2) (AID 2282932); settings: HepG2 AP-2 cis-reporter, Attagene transcription factor profiling; actives raise or lower the signal
# How it was run: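 Bidirectional curve fitting against DMSO was applied to reporter mRNA signals from HepG2 cells 24 h after dosing. Cis-promoter reporter units, transiently transfected, were read by RT-PCR plus capillary electrophoresis.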
# [8] = ATG_BRE_CIS: Attagene CIS-FACTORIAL HepG2 Assay for human Bone Morphogenetic Protein (BMP) Response Element (BRE) (AID 2282933); settings: HepG2 BMP response element reporter, Attagene transcription factor profiling; actives raise or lower the signal
# How it was run: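 HepG2 cells transiently transfected with CIS reporter units (endogenous TF activity, BMP response element), dosed 24 h. Reporter mRNA quantified by RT-PCR, fluorescent labelling and capillary electrophoresis; bidirectional fit vs DMSO baseline.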
# [9] = target: Retinoic acid receptor alpha (Homo sapiens) (UniProt P10276); test: ATG_DR5_RAR_CIS: Attagene CIS-FACTORIAL HepG2 Assay for human Retinoic Acid Receptor Alpha (RARE), DR5 submotif (AID 2282934); settings: HepG2 Attagene cis-factorial RARE DR5 reporter, mRNA; actives raise or lower the signal
# How it was run: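 Transfected HepG2 reporter cells are exposed to chemicals for 24 h. Then RNA is extracted and the DR5 element reporter transcript is measured by RT-PCR and capillary electrophoresis, with bidirectional curve fitting relative to DMSO.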
# [10] = target: Transcription factor E2F1 (Homo sapiens) (UniProt Q01094); test: ATG_E2F_CIS: Attagene CIS-FACTORIAL HepG2 Assay for human E2F Transcription Factor 1 (AID 2282935); settings: HepG2 Attagene cis-reporter, E2F reporter RNA transcripts; actives raise or lower the signal
# How it was run: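 Multiplexed cis-reporter assay: HepG2, transient transfection, 24 h dosing, mRNA quantitation by labeled RT-PCR and CE.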
# [11] = ATG_E_Box_CIS: Attagene CIS-FACTORIAL HepG2 Assay for human Enhancer Box (E-box) (AID 2282936); settings: HepG2 E-box cis-reporter transcription, actives raise or lower the signal
# How it was run: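 Multiplexed CIS reporter system in transiently transfected HepG2 cells measures native transcription factor activity. Reporter RNA after 24 h exposure is profiled by RT-PCR-capillary electrophoresis.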
# [12] = ATG_M_61_CIS: Attagene CIS-FACTORIAL HepG2 Assay for M61 Transcription Factor (Internal Marker) (AID 2282937); settings: HepG2 Attagene CIS-FACTORIAL M61 internal marker reporter; actives raise or lower the signal
# How it was run: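 Fluorescence from labelled cDNA fragments, separated by capillary electrophoresis, quantifies reporter induction. HepG2 cells bearing transiently transfected cis-promoter MRTUs were incubated with test chemical for 24 h; DMSO defined baseline for gain/loss fitting.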
# [13] = ATG_EGR_CIS: Attagene CIS-FACTORIAL HepG2 Assay for human Early Growth Response 1 (EGR1) (AID 2282938); settings: HepG2 Attagene CIS-FACTORIAL EGR reporter mRNA; actives raise or lower the signal
# How it was run: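 Cell-based multiplex transcription assay: HepG2 carrying transfected cis-element reporter units, 24 h chemical treatment. Fluorescence from capillary electrophoresis of RT-PCR products gives mRNA levels; fitting is bidirectional relative to DMSO.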
# [14] = ATG_M_19_CIS: Attagene CIS-FACTORIAL HepG2 Assay for M19 Transcription Factor (Internal Marker) (AID 2282939); settings: HepG2 Attagene CIS-FACTORIAL M19 internal marker reporter; actives raise or lower the signal
# How it was run: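 HepG2 cells transiently transfected with cis-regulated multiplexed reporter units, dosed 24 h. Reporter mRNA quantified by RT-PCR and capillary electrophoresis; internal background marker fitted bidirectionally versus DMSO.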
# [15] = ATG_ERE_CIS: Attagene CIS-FACTORIAL HepG2 Assay for Estrogen Response Element (ERE) (AID 2282940); settings: HepG2 ERE cis-reporter, Attagene RNA transcript; actives raise or lower the signal
# How it was run: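 HepG2 cells transiently transfected with multiplexed cis-element reporter units, measuring endogenous transcription factor activity; ERE reporter mRNA quantified after 24 h exposure by RT-PCR, fluorescent labelling, HpaI digestion and capillary electrophoresis. Bidirectional change versus DMSO.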
# [16] = ATG_Ets_CIS: Attagene CIS-FACTORIAL HepG2 Assay for human Erythroblast Transformation Specific (ETS) (AID 2282941); settings: HepG2 ETS cis-reporter transcription, actives raise or lower the signal
# How it was run: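 HepG2 cells transiently transfected with cis-promoter reporter transcription units were dosed for 24 h; reporter mRNA was measured by RT-PCR, 6-FAM primer extension, HpaI digestion and capillary electrophoresis, with bidirectional fitting against DMSO baseline.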
# [17] = target: Hepatocyte nuclear factor 3-beta (Homo sapiens) (UniProt Q9Y261); test: ATG_FoxA2_CIS: Attagene CIS-FACTORIAL HepG2 Assay for human Forkhead box A2 (FOXA2) (AID 2282942); settings: HepG2 cis-reporter transcription factor activity, 24 h; actives raise or lower the signal
# How it was run: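 In transiently transfected human HepG2 cells, promoter-driven reporter mRNA levels after 24 h chemical exposure are determined via RT-PCR with capillary electrophoresis. DMSO serves as baseline for bidirectional fitting.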
# [18] = ATG_FoxO_CIS: Attagene CIS-FACTORIAL HepG2 Assay for human Forkhead box O (FoxO) (AID 2282943); settings: HepG2 Attagene cis-reporter, FoxO element, mRNA; actives raise or lower the signal
# How it was run: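 24 h chemical exposure, HepG2 with transient cis-MRTU transfection. RNA extraction, oligo(dT) RT, reporter-specific PCR, primer-extension labelling, HpaI digestion, CE fragment analysis; bidirectional fit, DMSO baseline.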
# [19] = ATG_GATA_CIS: Attagene CIS-FACTORIAL HepG2 Assay for human GATA Binding Protein (AID 2282944); settings: HepG2 GATA cis-element reporter, Attagene multiplex mRNA; actives raise or lower the signal
# How it was run: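 HepG2 cells transiently transfected with multiplexed cis-element reporter units measure endogenous GATA activity; after 24 h compound exposure, reporter mRNA quantified by RT-PCR and capillary electrophoresis. Changes fitted in both directions vs DMSO.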
# [20] = ATG_GLI_CIS: Attagene CIS-FACTORIAL HepG2 Assay for human Zinc Finger Protein GLI1 (AID 2282945); settings: HepG2, Attagene cis-factorial reporter mRNA, GLI element; actives raise or lower the signal
# How it was run: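 HepG2 cells transiently transfected with cis-promoter multiplexed reporter units report endogenous transcription factor activity. After 24 h chemical exposure, reporter mRNA was quantified by RT-PCR, 6-FAM labelling, HpaI digestion and capillary electrophoresis, with bidirectional fitting against DMSO.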
# Transcription factor E2F1 (Homo sapiens), sequence (Q01094 whole entry, looked up): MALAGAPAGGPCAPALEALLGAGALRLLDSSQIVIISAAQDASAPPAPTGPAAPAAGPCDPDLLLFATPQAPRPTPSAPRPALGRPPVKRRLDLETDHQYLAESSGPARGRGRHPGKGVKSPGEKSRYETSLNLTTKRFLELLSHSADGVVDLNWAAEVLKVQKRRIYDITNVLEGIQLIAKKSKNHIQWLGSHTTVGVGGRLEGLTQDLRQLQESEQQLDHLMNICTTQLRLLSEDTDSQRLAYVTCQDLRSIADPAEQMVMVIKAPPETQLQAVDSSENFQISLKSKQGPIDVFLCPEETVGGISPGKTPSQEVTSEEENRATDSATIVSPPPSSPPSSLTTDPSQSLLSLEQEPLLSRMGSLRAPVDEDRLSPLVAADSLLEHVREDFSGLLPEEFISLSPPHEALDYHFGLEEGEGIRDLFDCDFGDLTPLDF
# Aryl hydrocarbon receptor (Homo sapiens), sequence (P35869 whole entry, looked up): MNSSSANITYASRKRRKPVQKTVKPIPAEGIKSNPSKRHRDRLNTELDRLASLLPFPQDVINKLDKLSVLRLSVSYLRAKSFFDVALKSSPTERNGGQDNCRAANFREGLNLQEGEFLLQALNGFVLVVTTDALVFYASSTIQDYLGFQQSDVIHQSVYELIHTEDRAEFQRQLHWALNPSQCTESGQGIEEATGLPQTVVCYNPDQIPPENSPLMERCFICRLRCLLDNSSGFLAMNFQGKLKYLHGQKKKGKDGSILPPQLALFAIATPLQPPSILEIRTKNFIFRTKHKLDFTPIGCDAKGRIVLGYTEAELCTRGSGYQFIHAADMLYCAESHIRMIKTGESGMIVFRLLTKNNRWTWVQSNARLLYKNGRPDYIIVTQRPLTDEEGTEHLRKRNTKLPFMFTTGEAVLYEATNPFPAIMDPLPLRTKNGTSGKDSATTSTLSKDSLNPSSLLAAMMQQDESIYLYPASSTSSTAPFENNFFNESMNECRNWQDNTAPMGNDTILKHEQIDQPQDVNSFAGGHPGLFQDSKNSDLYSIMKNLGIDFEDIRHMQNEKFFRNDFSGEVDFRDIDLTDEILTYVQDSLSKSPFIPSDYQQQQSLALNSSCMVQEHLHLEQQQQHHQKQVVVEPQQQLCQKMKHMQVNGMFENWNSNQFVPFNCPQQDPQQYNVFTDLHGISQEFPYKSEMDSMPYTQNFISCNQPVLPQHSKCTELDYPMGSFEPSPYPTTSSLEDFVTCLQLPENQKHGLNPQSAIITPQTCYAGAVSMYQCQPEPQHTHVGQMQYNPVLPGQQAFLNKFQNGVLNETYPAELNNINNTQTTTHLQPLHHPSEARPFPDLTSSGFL
# Hepatocyte nuclear factor 3-beta (Homo sapiens), sequence (Q9Y261 whole entry, looked up): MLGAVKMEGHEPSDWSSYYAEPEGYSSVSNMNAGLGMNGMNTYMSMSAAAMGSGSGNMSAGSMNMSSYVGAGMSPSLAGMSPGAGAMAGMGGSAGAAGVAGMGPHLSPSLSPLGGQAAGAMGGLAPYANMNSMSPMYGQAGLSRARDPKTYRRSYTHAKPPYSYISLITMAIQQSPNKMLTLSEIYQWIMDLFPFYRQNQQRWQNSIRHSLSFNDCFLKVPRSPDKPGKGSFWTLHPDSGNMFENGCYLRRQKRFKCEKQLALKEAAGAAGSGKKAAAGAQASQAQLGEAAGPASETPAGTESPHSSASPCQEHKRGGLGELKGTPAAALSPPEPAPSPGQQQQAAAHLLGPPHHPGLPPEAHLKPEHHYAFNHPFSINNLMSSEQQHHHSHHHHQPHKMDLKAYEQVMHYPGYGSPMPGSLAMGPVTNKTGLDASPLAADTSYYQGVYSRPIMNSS
# Retinoic acid receptor alpha (Homo sapiens), sequence (P10276 whole entry, looked up): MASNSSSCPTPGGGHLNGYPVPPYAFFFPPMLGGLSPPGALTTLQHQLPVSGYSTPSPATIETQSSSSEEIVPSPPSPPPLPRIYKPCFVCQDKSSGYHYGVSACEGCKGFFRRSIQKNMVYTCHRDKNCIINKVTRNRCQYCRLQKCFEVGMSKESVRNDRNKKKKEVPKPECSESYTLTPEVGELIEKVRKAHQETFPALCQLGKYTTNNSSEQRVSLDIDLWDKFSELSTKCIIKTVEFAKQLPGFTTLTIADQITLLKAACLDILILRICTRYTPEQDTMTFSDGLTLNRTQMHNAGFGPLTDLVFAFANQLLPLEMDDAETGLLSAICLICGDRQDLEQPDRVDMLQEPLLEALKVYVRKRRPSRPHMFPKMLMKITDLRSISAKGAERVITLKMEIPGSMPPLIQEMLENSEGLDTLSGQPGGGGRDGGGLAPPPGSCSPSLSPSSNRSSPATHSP
# CCAAT/enhancer-binding protein beta (Homo sapiens), sequence (P17676 whole entry, looked up, the tested form may be a part): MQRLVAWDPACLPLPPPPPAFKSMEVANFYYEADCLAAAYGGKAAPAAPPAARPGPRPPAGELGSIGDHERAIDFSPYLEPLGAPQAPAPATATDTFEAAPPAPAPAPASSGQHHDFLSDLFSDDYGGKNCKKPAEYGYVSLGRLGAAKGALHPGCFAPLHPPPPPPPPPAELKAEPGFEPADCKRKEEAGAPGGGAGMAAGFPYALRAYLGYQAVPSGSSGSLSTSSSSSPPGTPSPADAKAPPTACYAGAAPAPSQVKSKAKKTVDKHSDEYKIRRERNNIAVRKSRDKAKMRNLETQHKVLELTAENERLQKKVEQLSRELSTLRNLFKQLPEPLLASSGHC
smiles,measurement,setting,value
O=C(Nc1cccc(C(F)(F)F)c1)c1cc(Br)cc(Br)c1O,AC50,[1],100 µM (active)
same,outcome,[2],inactive
same,AC50,[3],160 µM (active)
same,AC50,[4],38.3 µM (active)
same,outcome,[5],inactive
same,outcome,[6],inactive
same,AC50,[7],5.76 µM (active)
same,AC50,[8],1.08 µM (active)
same,outcome,[9],inactive
same,outcome,[10],inactive
same,AC50,[11],77.6 µM (active)
same,outcome,[12],inactive
same,AC50,[13],25.5 µM (active)
same,outcome,[14],inactive
same,outcome,[15],inactive
same,outcome,[16],inactive
same,outcome,[17],inactive
same,outcome,[18],inactive
same,outcome,[19],inactive
same,AC50,[20],83 µM (active)
CC(=O)OCc1ccco1,outcome,[1],inactive
same,outcome,[2],inactive
same,outcome,[3],inactive
same,outcome,[4],inactive
same,outcome,[5],inactive
same,outcome,[6],inactive
same,outcome,[7],inactive
same,outcome,[8],inactive
same,outcome,[9],inactive
same,outcome,[10],inactive
same,outcome,[11],inactive
same,outcome,[12],inactive
same,outcome,[13],inactive
same,outcome,[14],inactive
same,outcome,[15],inactive
same,outcome,[16],inactive
same,outcome,[17],inactive
same,outcome,[18],inactive
same,outcome,[19],inactive
same,outcome,[20],inactive
C[C@]12CCC(=O)C=C1CC[C@@H]1[C@@H]2C(=O)C[C@@]2(C)[C@H]1CC[C@]2(O)C(=O)CO,outcome,[1],inactive
same,outcome,[2],inactive
same,outcome,[3],inactive
same,outcome,[4],inactive
same,outcome,[5],inactive
same,outcome,[6],inactive
same,outcome,[7],inactive
same,outcome,[8],inactive
same,outcome,[9],inactive
same,outcome,[10],inactive
same,outcome,[11],inactive
same,outcome,[12],inactive
same,outcome,[13],inactive
same,outcome,[14],inactive
same,outcome,[15],inactive
same,outcome,[16],inactive
same,outcome,[17],inactive
same,outcome,[18],inactive
same,outcome,[19],inactive
same,outcome,[20],inactive
CNC(=S)N(C)C,outcome,[1],inactive
same,outcome,[2],inactive
same,outcome,[3],inactive
same,outcome,[4],inactive
same,outcome,[5],inactive
same,outcome,[6],inactive
same,outcome,[7],inactive
same,outcome,[8],inactive
same,outcome,[9],inactive
same,outcome,[10],inactive
same,outcome,[11],inactive
same,outcome,[12],inactive
same,outcome,[13],inactive
same,outcome,[14],inactive
same,outcome,[15],inactive
same,outcome,[16],inactive
same,outcome,[17],inactive
same,outcome,[18],inactive
same,outcome,[19],inactive
same,outcome,[20],inactive
CCCCC(CC)CCC(CC(C)C)OS(=O)(=O)O (centres undefined),AC50,[1],142 µM (active)
same,outcome,[2],inactive
same,outcome,[3],inactive
same,outcome,[4],inactive
same,outcome,[5],inactive
same,AC50,[6],139 µM (active)
same,outcome,[7],inactive
same,outcome,[8],inactive
same,outcome,[9],inactive
same,outcome,[10],inactive
same,outcome,[11],inactive
same,outcome,[12],inactive
same,outcome,[13],inactive
same,outcome,[14],inactive
same,outcome,[15],inactive
same,outcome,[16],inactive
same,outcome,[17],inactive
same,outcome,[18],inactive
same,outcome,[20],inactive
N#[N+]c1ccc2c(S(=O)(=O)[O-])cccc2c1O,outcome,[1],inactive
same,outcome,[2],inactive
same,outcome,[3],inactive
same,outcome,[4],inactive
same,outcome,[5],inactive
same,outcome,[6],inactive
same,outcome,[7],inactive
same,outcome,[8],inactive
same,outcome,[9],inactive
same,outcome,[10],inactive
same,outcome,[11],inactive
same,outcome,[12],inactive
same,outcome,[13],inactive
same,outcome,[14],inactive
same,outcome,[15],inactive
same,outcome,[16],inactive
same,outcome,[17],inactive
same,outcome,[18],inactive
same,outcome,[19],inactive
same,outcome,[20],inactive
c1cc(C(c2ccc(OCC3CO3)cc2)C(c2ccc(OCC3CO3)cc2)c2ccc(OCC3CO3)cc2)ccc1OCC1CO1 (centres undefined),AC50,[1],30.7 µM (active)
same,outcome,[2],inactive
same,AC50,[3],64.3 µM (active)
same,AC50,[4],33.1 µM (active)
same,outcome,[5],inactive
same,outcome,[6],inactive
same,outcome,[7],inactive
same,outcome,[8],inactive
same,outcome,[9],inactive
same,outcome,[10],inactive
same,outcome,[11],inactive
same,outcome,[12],inactive
same,AC50,[13],39.5 µM (active)
same,outcome,[14],inactive
same,outcome,[15],inactive
same,outcome,[16],inactive
same,outcome,[17],inactive
same,outcome,[18],inactive
same,outcome,[19],inactive
same,outcome,[20],inactive
